# Values joined by “and” are separate entries in the source; they are usually repeats but may differ in a detail not shown here. Identical values can stand only once. Results filed as inconclusive are left out. Entries that show only a call come without a potency. Active and inactive are the calls of the source. Unless noted, calls come from the whole dose curve; as a rule, active = well fitted curve in the direction sought with a large enough effect; inconclusive = small, poorly fitted or top-dose-only effect, or another doubt; inactive = no such curve, though single readings can be large; an effect the other way counts as inactive or inconclusive.
# Experiments:
# [1] = Cellular Toxicity (caspase-3) HepG2 (AID 654);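 note: cells exposed to compound for 16 hours before reading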
# Outline: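 HepG2 cells (1500/well) in complete medium were treated with compounds for 16 hr at 37 °C. Caspase-3/7 activity was then read as luminescence from peptide-aminoluciferin cleavage. AC50 came from Hill fits, normalized to DMSO and 100 uM tamoxifen.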
# [2] = Cellular Toxicity (caspase-3) Renal Proximal Tubule (AID 667); settings: renal proximal tubule cells; at 91.7 µM (top of the series), primary cells freshly taken from rat, solvent-only wells 0%, staurosporine 100% unless noted;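 note: cells exposed to compound for 16 hours at 37 °C before detection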
# Outline: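 Luminescent caspase 3/7 signal from peptide-aminoluciferin cleavage measures apoptosis in freshly isolated rat kidney proximal tubule cells after 16 h compound exposure. Concentration-response data are normalized to DMSO and 10 uM staurosporine, and AC50 values come from Hill equation fits.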
# [3] = MultiTox-Fluor Cytotoxicity Assay - LYMP1-002 - Live Cells (AID 955)
# Outline: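 Human lymphoblastoid LYMP1-002 cells, 2500/well in complete medium, rested 5 hr at 37 C, then exposed to compounds for 16 hr at 37 C. Live-cell protease cleavage of GF-AFC read by fluorescence (Ex/Em 405/510) after 60 min at room temperature; AC50 from Hill fits.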
# [4] = target: Glucocorticoid receptor (Homo sapiens) (UniProt P04150); test: qHTS assay for small molecule agonists of glucocorticoid receptor signaling (AID 588532; active = well fitted curve in the direction sought with a large enough effect in the signal ratio, with a control signal flat; the % refers to the signal ratio); settings: HeLa MMTV-bla, beta-lactamase ratio, agonist, 18 h; stronger effect = higher value; percent of dexamethasone control, DMSO zero
# Chain of Glucocorticoid receptor (Homo sapiens) (P04150 whole entry, looked up): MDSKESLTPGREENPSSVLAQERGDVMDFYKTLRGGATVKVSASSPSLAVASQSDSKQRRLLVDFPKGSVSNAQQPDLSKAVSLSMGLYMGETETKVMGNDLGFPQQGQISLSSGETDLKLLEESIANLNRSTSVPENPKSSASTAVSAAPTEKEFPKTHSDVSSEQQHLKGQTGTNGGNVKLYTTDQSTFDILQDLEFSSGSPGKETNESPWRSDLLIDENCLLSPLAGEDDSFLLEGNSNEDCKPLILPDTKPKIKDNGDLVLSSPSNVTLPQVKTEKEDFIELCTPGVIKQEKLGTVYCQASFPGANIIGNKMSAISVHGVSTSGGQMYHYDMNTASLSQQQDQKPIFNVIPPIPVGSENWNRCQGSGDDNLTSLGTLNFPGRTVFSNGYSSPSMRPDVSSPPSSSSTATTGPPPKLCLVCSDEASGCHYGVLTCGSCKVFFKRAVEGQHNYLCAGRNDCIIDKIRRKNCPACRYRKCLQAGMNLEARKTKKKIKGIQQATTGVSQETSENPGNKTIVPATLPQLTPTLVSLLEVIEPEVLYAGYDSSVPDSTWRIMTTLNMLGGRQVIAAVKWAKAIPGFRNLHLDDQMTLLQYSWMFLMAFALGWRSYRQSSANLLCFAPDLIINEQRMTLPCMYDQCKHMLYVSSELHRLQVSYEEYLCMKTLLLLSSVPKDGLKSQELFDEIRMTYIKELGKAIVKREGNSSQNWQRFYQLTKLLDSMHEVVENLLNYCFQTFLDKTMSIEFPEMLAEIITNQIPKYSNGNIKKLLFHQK
# Outline: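 Agonist-mode qHTS: GRE-driven beta-lactamase in HeLa cells exposed 18 h to titrated compounds (up to 92 uM), then CCF4 ratio read after 2 h at RT; Hill-fitted EC50, efficacy relative to 0.1 uM dexamethasone.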
# [5] = qHTS assay for small molecule antagonists of peroxisome proliferator-activated receptor delta signaling (AID 588535); settings: HEK293T PPARd-UAS-bla, beta-lactamase FRET ratio, 18 h; 460 nm channel;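 note: cells co-treated with a PPAR-delta agonist as stimulator during compound exposure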
# Outline: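 Cell-based beta-lactamase assay in antagonist mode: 4000 HEK293T PPAR-delta-UAS-bla cells per well, 5 hr preincubation then 18 hr compound incubation at 37 C. IC50 obtained by Hill equation fitting.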
# [6] = target: Peroxisome proliferator-activated receptor gamma (Homo sapiens) (UniProt P37231); test: qHTS assay for small molecule agonists of peroxisome proliferator-activated receptor gamma signaling (AID 588536; active = well fitted curve in the direction sought with a large enough effect in the signal ratio, with a control signal flat, not every such curve was filed as active; the % refers to the signal ratio)
# Chain of Peroxisome proliferator-activated receptor gamma (Homo sapiens) (P37231 whole entry, looked up): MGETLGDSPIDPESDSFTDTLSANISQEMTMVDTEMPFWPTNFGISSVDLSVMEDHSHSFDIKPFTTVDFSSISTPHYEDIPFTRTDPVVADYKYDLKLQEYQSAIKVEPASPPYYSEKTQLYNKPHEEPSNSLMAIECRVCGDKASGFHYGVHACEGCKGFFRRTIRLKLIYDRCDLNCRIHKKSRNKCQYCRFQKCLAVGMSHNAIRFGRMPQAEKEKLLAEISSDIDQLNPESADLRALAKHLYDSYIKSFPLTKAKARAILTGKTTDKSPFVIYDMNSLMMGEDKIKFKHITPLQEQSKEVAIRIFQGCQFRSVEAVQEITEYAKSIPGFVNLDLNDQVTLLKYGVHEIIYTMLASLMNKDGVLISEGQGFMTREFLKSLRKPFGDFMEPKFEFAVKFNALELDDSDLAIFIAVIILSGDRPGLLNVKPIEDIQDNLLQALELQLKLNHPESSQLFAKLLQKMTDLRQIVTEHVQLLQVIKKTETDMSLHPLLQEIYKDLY
# Outline: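 Ratiometric blue/green fluorescence (405 nm excitation; 460 and 530 nm emission) from CCF4-loaded HEK293 reporter cells serves as signal. Exposure to test compounds lasts 16 h at 37 C in medium containing 1% charcoal/dextran-treated serum.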
# [7] = target: Retinoic acid receptor RXR-alpha (Homo sapiens) (UniProt P19793); test: qHTS assay for small molecule agonists of retinoid X receptor alpha signaling (AID 588544; calls by dose curve)
# Chain of Retinoic acid receptor RXR-alpha (Homo sapiens) (P19793 whole entry, looked up): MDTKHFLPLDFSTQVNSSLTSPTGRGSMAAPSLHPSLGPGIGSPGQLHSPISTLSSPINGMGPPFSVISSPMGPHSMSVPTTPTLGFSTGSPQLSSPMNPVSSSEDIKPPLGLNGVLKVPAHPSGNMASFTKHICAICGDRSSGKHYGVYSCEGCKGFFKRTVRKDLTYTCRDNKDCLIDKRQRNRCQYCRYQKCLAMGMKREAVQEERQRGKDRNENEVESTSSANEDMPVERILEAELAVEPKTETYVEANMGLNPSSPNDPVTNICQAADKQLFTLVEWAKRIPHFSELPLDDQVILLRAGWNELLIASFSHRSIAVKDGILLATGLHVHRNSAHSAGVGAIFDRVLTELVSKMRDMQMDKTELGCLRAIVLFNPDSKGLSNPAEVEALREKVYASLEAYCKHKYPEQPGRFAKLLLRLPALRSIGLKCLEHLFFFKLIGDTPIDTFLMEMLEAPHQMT
# [8] = target: Thyroid hormone receptor beta (Homo sapiens) (UniProt P10828); test: qHTS assay for small molecule agonists of thyroid hormone receptor beta signaling (AID 588545; calls by dose curve)
# Chain of Thyroid hormone receptor beta (Homo sapiens) (P10828 whole entry, looked up): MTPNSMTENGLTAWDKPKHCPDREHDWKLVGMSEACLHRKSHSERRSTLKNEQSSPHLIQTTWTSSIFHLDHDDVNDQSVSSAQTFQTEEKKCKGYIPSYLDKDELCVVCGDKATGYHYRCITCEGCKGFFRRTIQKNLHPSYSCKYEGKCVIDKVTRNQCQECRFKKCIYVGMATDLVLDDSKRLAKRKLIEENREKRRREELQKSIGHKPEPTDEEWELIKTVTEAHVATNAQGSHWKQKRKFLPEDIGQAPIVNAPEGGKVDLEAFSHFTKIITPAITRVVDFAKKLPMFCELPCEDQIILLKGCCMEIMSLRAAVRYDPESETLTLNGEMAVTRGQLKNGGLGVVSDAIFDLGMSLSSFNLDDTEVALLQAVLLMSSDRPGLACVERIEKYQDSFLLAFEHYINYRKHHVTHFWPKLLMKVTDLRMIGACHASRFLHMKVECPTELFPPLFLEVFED
# Outline: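 Agonist activity was read as beta-lactamase CCF4 fluorescence (405 ex, 460/530 em), scaled between DMSO (0%) and 10 nM T3 (100%), then Hill-fitted for EC50 and efficacy. HEK 293 TR-UAS-bla cells in 2% charcoal/dextran FBS medium were exposed 18 h at 37 C.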
# [9] = qHTS assay for small molecule agonists of the antioxidant response element (ARE) signaling pathway (AID 651741; active = well fitted activation curve with a large enough effect in the signal ratio; the % refers to the signal ratio; note: potency is the fitted concentration of half-maximal effect)
# Outline: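 Seeding 2,000 ARE-bla HepG2 cells per well preceded a 5 h incubation at 37 C/5% CO2 and a 16 h compound exposure at 37 C. Beta-lactamase reporter activity was then quantified by fluorescence after 2 h with LiveBLAzer B/G FRET substrate.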
# [10] = Cell Viability - LYMP2-004 (AID 966); note: nearly all actives have a fitted effect of over 65% in size
# Outline: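 Human lymphoblastoid cells (2500/well) in complete medium were treated with compounds for 24 hr at 37 C, then intracellular ATP was measured by CellTiter-Glo luminescence. AC50 values came from Hill-equation fits of concentration-response data.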
# [11] = Cell Viability - LYMP2-013 (AID 970); note: nearly all actives have a fitted effect of over 55% in size
# Outline: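 Human lymphoblastoid cells, 2500/well, were preincubated 5 hr at 37 C, then treated with compounds for 24 hr at 37 C in complete medium. Intracellular ATP was read by CellTiter-Glo luminescence; AC50 from Hill-equation fits of concentration-response data.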
# [12] = target: Peroxisome proliferator-activated receptor gamma (Homo sapiens) (UniProt P37231); test: qHTS assay for small molecule antagonists of peroxisome proliferator-activated receptor gamma signaling (AID 588537; active = well fitted inhibition curve with a large enough effect in the signal ratio, with a control signal flat, not every such curve was filed as active; the % refers to the signal ratio;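 note: reporter cells co-stimulated with 50 nM rosiglitazone agonist during compound treatment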)
# Outline: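 Inhibitors of agonist-stimulated UAS-bla reporter activity were sought in HEK293 cells; rosiglitazone (50 nM) defined full signal and DMSO baseline. Curves fitted to Hill model gave IC50 and efficacy.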
# [13] = qHTS assay for small molecule activators of the nuclear factor-kappa B (NF-kB) signaling pathway (AID 651749; active = well fitted activation curve with a large enough effect in the signal ratio; the % refers to the signal ratio); settings: NF-kB-bla ME-180 cells, beta-lactamase FRET ratio, 16 h; activation: stronger effect = higher value
# Outline: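 Stably transfected ME-180 line; NF-kB response element upstream of beta-lactamase. Treatment: compound or DMSO, 16 hr. Detection: fluorescent FRET substrate.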
# [14] = Cell Viability - LYMP2-024 (AID 988); note: nearly all actives have a fitted effect of over 60% in size; note: potency is the fitted concentration of half-maximal effect
# Outline: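 Human lymphoblastoid cells (2500/well) in complete medium were preincubated 5 hr at 37 C, then exposed to compounds for 24 hr at 37 C. Intracellular ATP was read by CellTiter-Glo luminescence; AC50 from Hill-equation fits of concentration-response data.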
# [15] = target: Bile acid receptor (Homo sapiens) (UniProt Q96RI1); test: qHTS assay for small molecule antagonists of farnesoid X receptor signaling (AID 588526; calls by dose curve)
# Chain of Bile acid receptor (Homo sapiens) (Q96RI1 whole entry, looked up): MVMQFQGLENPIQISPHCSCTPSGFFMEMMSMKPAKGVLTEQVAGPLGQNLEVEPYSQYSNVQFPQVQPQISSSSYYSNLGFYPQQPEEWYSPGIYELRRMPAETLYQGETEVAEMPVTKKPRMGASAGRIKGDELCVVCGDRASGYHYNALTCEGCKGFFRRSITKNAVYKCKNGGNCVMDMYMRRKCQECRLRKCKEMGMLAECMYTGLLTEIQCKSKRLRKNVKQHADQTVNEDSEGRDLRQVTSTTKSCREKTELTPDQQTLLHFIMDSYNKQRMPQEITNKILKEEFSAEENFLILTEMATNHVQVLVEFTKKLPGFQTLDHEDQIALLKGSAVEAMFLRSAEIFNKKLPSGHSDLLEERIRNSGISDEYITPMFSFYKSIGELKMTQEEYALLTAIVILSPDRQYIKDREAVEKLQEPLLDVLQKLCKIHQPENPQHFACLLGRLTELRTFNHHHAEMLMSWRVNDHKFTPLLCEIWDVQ
# Outline: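 Beta-lactamase reporter antagonist mode: HEK293T FXR-UAS-bla cells, titrated compound, CDCA stimulation, 16 h 37 C, CCF4 dye 2 h RT. Data normalized to CDCA 50 uM and DMSO; Hill-fit IC50.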
# [16] = target: Bile acid receptor (Homo sapiens) (UniProt Q96RI1); test: qHTS assay for small molecule agonists of farnesoid X receptor signaling (AID 588527; calls by dose curve); settings: HEK293T FXR-UAS-bla, beta-lactamase ratio, 16 h; stronger effect = higher value
# Outline: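 Agonist-mode beta-lactamase reporter in GeneBLAzer FXR-UAS-bla HEK293T cells, titration up to 92 uM, 16 h exposure at 37 C, CCF4 fluorescence. Response scaled to DMSO (0%) and 100 uM chenodeoxycholic acid (100%), then Hill-fitted for EC50 and efficacy.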
# [17] = Cellular Toxicity (caspase-3) NIH 3T3 (AID 666)
# Outline: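 Mouse NIH 3T3 fibroblasts (1000 cells/well) were treated with compound for 16 hr at 37°C in complete medium; caspase-3/7 activity was read by Caspase-Glo luminescence. Normalized to DMSO and 100 uM tamoxifen; AC50 from Hill fits.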
# [18] = Cell Viability - LYMP2-021 (AID 974);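 note: compound exposure lasts 24 hours at 37 °C; nearly all actives have a fitted effect of over 55% in size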
# Outline: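 Human lymphoblastoid cells (2500/well) were preincubated 5 hr at 37 C, then exposed to compounds for 24 hr at 37 C in complete medium. Intracellular ATP was read by CellTiter-Glo luminescence; AC50 came from Hill-equation fits of concentration-response data.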
# [19] = target: Tumor necrosis factor (Homo sapiens) (UniProt P01375); test: qHTS assay to identify small molecules that stimulate Tumor Necrosis Factor-alpha (TNF-alpha) secretion (AID 651757; active = well fitted curve in the direction sought with a large enough effect in the signal ratio; the % refers to the signal ratio)
# Chain of Tumor necrosis factor (Homo sapiens) (P01375 whole entry, looked up): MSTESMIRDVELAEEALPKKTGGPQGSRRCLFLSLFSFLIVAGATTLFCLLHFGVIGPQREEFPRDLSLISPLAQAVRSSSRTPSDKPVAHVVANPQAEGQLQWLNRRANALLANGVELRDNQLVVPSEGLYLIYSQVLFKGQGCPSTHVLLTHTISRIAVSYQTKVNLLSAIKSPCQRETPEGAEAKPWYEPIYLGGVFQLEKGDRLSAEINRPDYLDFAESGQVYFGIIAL
# Outline: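 THP-1 cells were exposed to compounds for 17 hrs at 37 C, after which secreted TNF-alpha was measured by homogeneous HTRF (TR-FRET) using cryptate- and XL665-labeled anti-TNF-alpha antibodies, read after 3 hr at room temperature.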
# [20] = Cell Viability - LYMP2-002 (AID 977);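 note: compound exposure lasted 24 h at 37 °C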
# Outline: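 Cytotoxicity is scored as concentration-dependent loss of cellular ATP in a human lymphoblastoid line after 24 hr compound treatment at 37 C. AC50 is obtained by modelling concentration-response data with the Hill equation.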
SMILES,outcome [1],caspase-3 activation [2],outcome [3],activation [4],max response [5],outcome [6],Potency [7],outcome [8],Potency [9],Potency [10],Potency [11],Potency [12],activation [13],Potency [14],outcome [15],activation [16],outcome [17],Potency [18],outcome [19],Potency [20]
ClC(Cl)=C(Cl)C(Cl)=C(Cl)Cl,inactive,5.5% (inactive),inactive,-16.2% (inactive),-24.7% and -5.61%,inactive,inactive,inactive,inactive,–,–,–,–,–,–,–,–,–,–,–
c1ccc(OP(Oc2ccccc2)Oc2ccccc2)cc1,inactive,–,–,10.9% (inactive) and -3.42% (inactive),–,inactive,inactive,inactive,–,inactive,inactive,inactive,-3.6% (inactive) and -0.416% (inactive),–,–,–,–,–,–,–
CC(C)(OO)c1ccccc1,inactive,-7.39% (inactive),inactive,1.9% (inactive) and -7.5% (inactive),-33%,inactive,–,inactive,inactive,–,–,inactive,-2.1% (inactive) and -0.395% (inactive),31.6 µM (active),inactive,-0.414% (inactive) and -0.341% (inactive),–,–,–,–
CCOP(=S)(OCC)Oc1ccc([N+](=O)[O-])cc1,inactive,14.9% (inactive) and 4.17% (inactive),inactive,1.36% (inactive) and 0.403% (inactive) and 5.24% (inactive),12.5% and -2.14%,–,inactive,inactive,inactive,inactive,–,inactive,-1.46% (inactive) and -0.889% (inactive) and 0.819% (inactive),inactive,–,–,inactive,inactive,–,–
NC(=S)Nc1ccccc1,inactive,–,inactive,11.7% (inactive),-9.7% and -15%,inactive,inactive,inactive,inactive,–,inactive,inactive,-0.0044% (inactive) and -1.03% (inactive) and -0.459% (inactive),–,inactive,-3.05% (inactive) and -3.49% (inactive),–,–,inactive,–
[O-][Br+2]([O-])O,–,-18.8% (inactive) and -17.4% (inactive),–,11.8% (inactive) and -3.56% (inactive),–,–,inactive,–,inactive,–,inactive,inactive,0.211% (inactive) and 0.528% (inactive),–,–,–,inactive,–,–,inactive
C=CC(N)=O,–,–,–,–,43.8% and 22.1%,–,–,–,inactive,–,–,–,-0.549% (inactive) and 0.0148% (inactive) and 0.73% (inactive),inactive,–,–,–,–,inactive,inactive
Brc1ccc(Oc2cc(Br)c(Br)cc2Br)c(Br)c1,inactive,12.3% [at 91.7 µM] (inactive) and -6.38% [at 91.7 µM] (inactive),inactive,–,18.7% and 4.79%,–,–,inactive,–,–,–,–,0.934% (inactive) and 2.14% (inactive) and 2.73% (inactive),–,–,0.173% (inactive) and 5.65% (inactive),–,–,inactive,inactive
Cc1ccc(O)c(C)c1,–,–,–,–,-17.8% and 29.7%,inactive,inactive,inactive,398 µM (active),inactive,inactive,inactive,0.131% (inactive) and -0.324% (inactive) and 1.7% (inactive),–,–,–,inactive,inactive,–,inactive
CC(O)CCl (configuration not stated),–,7.82% (inactive),inactive,-3.59% (inactive) and -2.54% (inactive),-27.3% and -9.22%,–,inactive,inactive,54.5 µM (active),–,–,inactive,1% (inactive) and -0.134% (inactive),–,inactive,-2.4% (inactive) and 3.49% (inactive),–,inactive,inactive,inactive
Clc1cccc(C(Cl)(Cl)Cl)n1,–,4.49% (inactive),–,–,–,inactive,inactive,–,inactive,inactive,–,inactive,–,inactive,inactive,0.959% (inactive) and 2.76% (inactive),–,inactive,inactive,inactive
C[N+](C)(C)Cc1ccccc1,–,–,inactive,-1.14% (inactive),-16.9% and 15.9%,–,–,inactive,inactive,–,inactive,inactive,–,–,inactive,-0.315% (inactive) and 0.14% (inactive),–,–,–,–
C=CC(C)=O,inactive,-2.96% (inactive),inactive,-1.11% (inactive),6.99%,–,–,–,inactive,–,–,–,0.254% (inactive),–,inactive,-1.53% (inactive),–,inactive,inactive,inactive
